Screening results deposited in PubChem by Broad Institute.
RAD52 inh – blocks human RAD52 DNA annealing; P43351; recombinant RAD52 DNA annealing, FRET fluorescence; inhibition, % at 18.7 µM; hit rate 0.46% among 360,000;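 active means every replicate showing at least 50% inhibition; inconclusive means mean inhibition at least 50% but not in every replicate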
ERAP1 HTS inh – ERAP1 (human) enzyme inhibition. AID 652197. Q9NZ08. recombinant ERAP1, Leu-AMC fluorescence, 60 min. inhibition, % at 10.7 µM. hit rate 0.15% among 340,000;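 active means mean replicate inhibition of at least 30%, or all replicates individually reaching that 30% level; inactive means mean below 30% and not every replicate reaching it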;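 further: 0% = neutral control wells and 100% = L-leucinethiol positive control wells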
FGF22 binding – binders of recombinant human FGF22 by thermal shift | Q9HCT0 | SYPRO orange fluorescence; percent of sucrose octasulfate shift, DMSO zero | activity (Tm shift, normalised), % at 9.99 µM | hit rate 1.5% among 340,000 | AID 651658;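 active means mean Tm shift, scaled 0 neutral to 100 positive control, at about 1.3% or above, every replicate too, limit read from the data; inconclusive means no clear call, values can overlap the other calls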
DENV2 CPE rescue – inhibitors of DENV2 cytopathic effect; DENV2-infected cells, cytopathic effect rescue, plate reader; CPE inhibition, % at 9.99 µM; hit rate 1.7% among 350,000; AID 651640; in the data active means CPE inhibition above about 20%, passing the limit was not always enough; inconclusive means no clear call, values can overlap the other calls; tested in BHK-21 cells;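 further: 0% = median of neutral control wells and 100% = median of positive control wells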
MLL AF4-AF9 inh – inhibitors of human MLL-AF4/AF9 interaction; P42568; inhibition, % at 10 µM; AlphaScreen, biotin-AF4 peptide binding to FLAG-AF9; AID 651704; hit rate 0.47% among 350,000;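 active means every replicate reaching a set inhibition limit, whatever the replicate mean, cut at about 25% in these data; inconclusive means mean inhibition reaches that limit but some replicates miss it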;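 further: 0% = plate neutral control median and 100% = total signal loss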
DNA binder FP – counter-screen for RAD52 inhibitors: DNA binding compounds. shares compounds with RAD52 inh. Salmon sperm DNA/acridine orange FP displacement. AC50, µM. hit rate 8% among 1,000. AID 652128;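 active means fitted half-maximal concentration for signal loss at or below twice the highest dose tested, in every separate run, actives reach about 64 µM in these data; inconclusive means runs disagree, or flat partial signal loss, or poor fit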
Numbers without * were called inactive; i = inactive; ? = inconclusive; · = no result shown. Rows were chosen to be rich in hits. Some 4% of all compounds tested hit in one or more screens of this group.

SMILES	RAD52 inh	ERAP1 HTS inh	FGF22 binding	DENV2 CPE rescue	MLL AF4-AF9 inh	DNA binder FP
Cc1noc(C)c1NC(=O)Nc1ccc2c(c1)CC(=O)N([C@H](C)CO)C[C@@H](C)[C@@H](CN(C)C)O2	7	-3	0	-9	-2	·
CO[C@H]1CN(C)C(=O)c2cc(NC(=O)NC(C)C)ccc2OC[C@@H](C)N(S(C)(=O)=O)C[C@@H]1C	2	3	0	8	-8	·
Cc1ccc(-c2csc(NC(=O)C[n+]3cc(-c4ccccc4)n4c3CCC4)n2)cc1	50*	·	0	-12	17	i
CCC(=O)N1CC2(CCN(Cc3nccs3)CC2)c2c(n(C)c3cc(OC)ccc23)[C@H]1CO	5	-1	0	5	2	·
COc1ccc(-c2nc(CCl)cs2)cc1OC	0	-3	0	9	0	·
CN(C)CCCN(C(=O)c1cc2cc([N+](=O)[O-])ccc2s1)c1nc2cc3c(cc2s1)OCCO3	51*	2	-1	-5	14	i
CN1CCN(c2ccc(NC(=O)COc3cccc4ccccc34)cc2)CC1	-7	2	0	5	7	·
CC(C)CC#Cc1ccc([C@@H]2[C@H](CO)N3C(=O)CN(C(=O)NC4CCCC4)C[C@@H]23)cc1	-1	0	·	6	7	·
O=C([C@H]1[C@H](CO)[C@H]2Cn3c(cccc3=O)[C@@H]1N2C(=O)c1ccccn1)N1CCCCC1	-13	-3	0	-4	0	·
CCCCN(CC)CCCNC(=O)c1cc2c(-c3ccc(OC)c(OC)c3)nn(C)c2s1	94*	-1	0	0	5	i
CN1CCN(c2nc(-c3ccc(Cl)s3)cs2)CC1	51*	2	0	-5	14	i
CO[C@H]1CN(C)C(=O)c2cc(NC(=O)c3cnccn3)ccc2OC[C@@H](C)N(CC2CC2)C[C@H]1C	3	-2	0	18	2	·
CCN(Cc1ccccc1)S(=O)(=O)c1ccc(C(=O)N(CCCN(C)C)c2nc3cc(OC)ccc3s2)cc1	59*	4	-1	-9	21	i
CN(C)CCCN(C(=O)c1ccc2c(c1)CCCC2)c1nc2c(F)cccc2s1	75*	-2	0	-9	32*	i
C#Cc1ccc([C@@H]2C=C(C(=O)OCC=C)O[C@H](OCC)[C@H]2CCCO)cc1	6	0	0	13	2	·
CCOc1ccccc1NC(=O)c1c(NC(=O)CCC(=O)O)sc2c1CCCCC2	-72	4	0	1	-25	·
COc1ccc2sc(N(CCCN(C)C)C(=O)c3ccc(S(=O)(=O)N4CCCc5ccccc54)cc3)nc2c1	77*	-4	·	-10	31*	i
